Data published in PubChem BioAssay.
Activity calls are given as the source filed them. Unless noted, the rule behind the calls is not given here.

How the values were obtained:
[1] = circadian clock period modulators, cell-based, LOPAC library, luminescence reporter (AID 2774); settings: circadian reporter cells, at 7 µM, actives lie on both sides;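 note: values are relative to mean of DMSO wells on each plate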
[2] = system: Aerobactin synthetase IucA (Klebsiella pneumoniae, hypervirulent); assay: IucA enzyme inhibition, biochemical, LOPAC library, absorbance readout (AID 1346212); settings: IucA enzyme assay, absorbance (OD) readout; stronger effect = lower value;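 tested at 8 µM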;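 note: 100% = no compound wells and 0% = no enzyme wells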
[3] = system: Hepatitis C virus NS3 helicase; assay: HCV NS3 helicase inhibitors, primary screen, biochemical, fluorescence polarization, LOPAC1280 library (AID 687035; in the data active = inhibition above about 37%); settings: Purified HCV NS3 helicase, Cy5-dT15 ssDNA binding fluorescence polarization; stronger effect = higher value; concentration not given here
[4] = Cy5 fluorescence quenching or enhancement artefacts, artefact control for HCV NS3 helicase inhibitor project, biochemical, LOPAC1280 (AID 687037); settings: Cy5-DNA-NS3h complex fluorescence interference counterscreen
[5] = sensitizers of A549 cells to miR-34 induction, primary screen, imaging, A549 dox-inducible miR-34, nuclei and caspase counts (AID 1347080;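 active = compounds whose cell count with miR-34 switched on is under 0.7 times the count with it off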); settings: A549 miR-34 inducible, Hoechst nuclei count, 48 h
[6] = viability rescue of complex I mutant cybrids, primary screen, cell-based, galactose medium, ATP luminescence (AID 1645843;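 active = z-score of at least 1.8 in each of two replicates, scored against plate mean and spread of sample wells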;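 note: positive z means more ATP and so rescue of galactose-driven cybrid death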); settings: complex I mutant cybrid cells, 72 h, stronger effect = higher value
[7] = liver-stage malaria parasite growth inhibition, primary screen, cell-based, HepG2, luciferase luminescence, HepG2 viability (AID 624349; in the data active = parasite load remaining mostly below about 12%, no sharp cut-off; inactive = mostly above about 10%;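 note: 100% = mean of DMSO negative control wells on the same plate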); settings: P. berghei liver stage in HepG2, luciferase luminescence, concentration not given here; parasite load remaining: stronger effect = lower value; viability: measured here: HepG2 viability without parasites
[8] = survival rescue of mitochondrial mutant cells in low glucose, primary screen, MELAS cybrids, Rieske KO mouse fibroblasts, CellTiter-Glo (AID 1508586;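 active = mean z-score across replicates of 1.96 or higher in either the MELAS or the Rieske mutant cell line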;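 note: z relative to plate mean and SD of compound and empty wells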)
[9] = phospholipid biosynthesis inhibitors in animal cells, primary screen, cell-based, LOPAC library, screen 4 (AID 1347384); settings: phospholipid biosynthesis inhibition screen, at 10 µM
[10] = hESC survival regulators, cell-based (AID 493140); settings: human embryonic stem cell survival screen; stronger effect = higher value;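 note: cells exposed to compounds for four days before counting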
[11] = measured here: relative caspase fold change +Dox/-Dox
[12] = measured here: total cells with miR-34 induction, stronger effect = lower value
[13] = measured here: total cells without miR-34 induction

Question: With `COc1ccc2c3c1O[C@H]1C(=O)CC[C@@]4(O)C(C2)N(CC2CC2)CCC314` (stereo partly specified) as the molecule, how does the period change [1] read?
Answer: -0.115 h (inactive)

Question: And the remaining activity [2]?
Answer: 120% (inactive)

Question: For `CC12CCC3C(CCC4=C(O)C(=O)CCC43C)C1CCC2=O` (stereo unspecified), which period change [1] is on record?
Answer: -0.08 h (inactive)

Question: What about the inhibition [3] of the same molecule?
Answer: -3% (inactive)

Question: And the fluorescence ratio (interference) [4]?
Answer: 1 (inactive)

Question: What about the remaining activity [2] of the same molecule?
Answer: 113% (inactive)

Question: For `C[C@H](Cc1ccc2c(c1)OC(C(=O)O)(C(=O)O)O2)NC[C@H](O)c1cccc(Cl)c1`, which period change [1] is on record?
Answer: 0.1 h (inactive)

Question: And the inhibition [3]?
Answer: -3% (inactive)

Question: What about the fluorescence ratio (interference) [4] of the same molecule?
Answer: 1 (inactive)

Question: What about the remaining activity [2] of the same molecule?
Answer: 117% (inactive)

Question: And the fold change ([5]; stronger effect = lower value, cell number ratio, induced over uninduced)?
Answer: 1.02 (inactive)

Question: What about the fold change [5, 11] of the same molecule?
Answer: 1.78

Question: What about the cell count [5, 12] of the same molecule?
Answer: 10500

Question: And the cell count [5, 13]?
Answer: 10300

Question: And the z-score [6]?
Answer: 0.755 (inactive)

Question: Which period change [1] does the source give for `CCN(CC)C(=O)N[C@@H]1C[C@@H]2c3cccc4[nH]cc(c34)C[C@H]2N(C)C1` here?
Answer: 0.085 h (inactive)

Question: And the remaining activity [2]?
Answer: 102% (inactive)

Question: With `Oc1ccc2c3c1O[C@H]1c4[nH]c5ccccc5c4C[C@@]4(O)[C@@H](C2)N(CC2CC2)CC[C@]314` as the molecule, how does the parasite load remaining [7] read?
Answer: 47.8% (inactive)

Question: What about the viability [7] of the same molecule?
Answer: 98.5%

Question: What about the remaining activity [2] of the same molecule?
Answer: 108% (inactive)

Question: And the fold change ([5]; stronger effect = lower value)?
Answer: 0.934 (inactive)

Question: And the fold change [5, 11]?
Answer: 1.1

Question: And the cell count [5, 12]?
Answer: 8700

Question: And the cell count [5, 13]?
Answer: 9320

Question: And the z-score ([8]; MELAS cybrid survival, CellTiter-Glo 48 h, stronger effect = higher value)?
Answer: 0.24 (inactive)

Question: What about the z-score ([8]; Rieske KO mouse fibroblast survival, CellTiter-Glo 72 h) of the same molecule?
Answer: 0.662

Question: And the z-score [6]?
Answer: -0.405 (inactive)

Question: With `N[C@@H](Cn1ccc(=O)[nH]c1=O)C(=O)O` as the molecule, how does the period change [1] read?
Answer: 0.095 h (inactive)

Question: What about the remaining activity [2] of the same molecule?
Answer: 122% (inactive)

Question: Which inhibition [3] does the source give for `CC(=O)[C@H]1CC[C@H]2[C@@H]3CC[C@H]4C[C@](C)(O)CC[C@]4(C)[C@H]3CC[C@]12C` here?
Answer: -2% (inactive)

Question: What about the fluorescence ratio (interference) [4] of the same molecule?
Answer: 1 (inactive)

Question: What about the remaining activity [2] of the same molecule?
Answer: 116% (inactive)

Question: What about the fold change ([5]; stronger effect = lower value) of the same molecule?
Answer: 0.971 (inactive)

Question: And the fold change [5, 11]?
Answer: 1.33

Question: What about the cell count [5, 12] of the same molecule?
Answer: 10300

Question: What about the cell count [5, 13] of the same molecule?
Answer: 10600

Question: What about the outcome [9] of the same molecule?
Answer: inactive

Question: And the z-score [6]?
Answer: -0.05 (inactive)

Question: What does the source list for `CCN(CCCl)Cc1ccccc1Br`?
Answer: period change [1]: -0.02 h (inactive); inhibition [3]: -2% (inactive); fluorescence ratio (interference) [4]: 1 (inactive); remaining activity [2]: 111% (inactive)

Question: With `O=C(O)C1C2CCC(O2)C1C(=O)O` (stereo unspecified) as the molecule, how does the period change [1] read?
Answer: 0.03 h (inactive)

Question: What about the survival [10] of the same molecule?
Answer: 66 (inactive)

Question: What about the remaining activity [2] of the same molecule?
Answer: 81.7% (inactive)

Question: With `CN(N=O)c1cc(O)ccc1O` as the molecule, how does the period change [1] read?
Answer: 0.05 h (inactive)

Question: And the inhibition [3]?
Answer: -1% (inactive)

Question: What about the fluorescence ratio (interference) [4] of the same molecule?
Answer: 1 (inactive)

Question: What about the remaining activity [2] of the same molecule?
Answer: 103% (inactive)

Question: What about the fold change ([5]; stronger effect = lower value) of the same molecule?
Answer: 1.03 (inactive)

Question: What about the fold change [5, 11] of the same molecule?
Answer: 1.21

Question: What about the cell count [5, 12] of the same molecule?
Answer: 9960

Question: What about the cell count [5, 13] of the same molecule?
Answer: 9640

Question: What about the z-score [6] of the same molecule?
Answer: -1.04 (inactive)

Question: Which period change [1] does the source give for `N[C@H](CCCCCP(=O)(O)O)C(=O)O` here?
Answer: -0.025 h (inactive)

Question: And the remaining activity [2]?
Answer: 114% (inactive)
